For part of these data: Results with a measured potency or affinity are listed apart. Activity calls are given as the source filed them.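 The calls were made as follows, unless noted: active = fluorescence ratio normalized to control raised more than 50% in primary screen plus both repeat runs; inactive = the rest.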
Columns and labels:
[1] = tested on: TRPC4 beta (transient receptor potential cation channel C4), mouse; assay: activators of mouse TRPC4 channel, confirmation, cell-based, Fluo4 calcium, HEK293 TRPC4beta/mu-opioid, duplicates, 10 µM (AID 2426); details: Fluo4 calcium fluorescence, at 10 µM; stronger effect = higher value
[2] = tested on: transient receptor potential cation channel C4 beta (TRPC4), mouse; assay: activators of mouse TRPC4 channel, confirmation, cell-based, second round, Fluo4, HEK293 TRPC4beta/mu-opioid, 1 µM (AID 2461;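 active = primary screen active and over 50% activation in each of two duplicate runs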); details: Fluo4 calcium fluorescence, at 1 µM; stronger effect = higher value
[3] = tested on: TRPC4 (transient receptor potential cation channel C4 beta), mouse; assay: positive allosteric modulators of mouse TRPC4, confirmation, cell-based, second round, Fluo-4, HEK293 TRPC4beta/mu-opioid, 1 µM (AID 2554;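 active = primary screen hit whose fluorescence ratio, in both repeats, exceeds the weak agonist control mean by 3 SD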); details: DAMGO EC20, Fluo-4 calcium flux, at 1 µM; stronger effect = higher value
[4] = tested on: TRPC4 beta (transient receptor potential cation channel C4), mouse; assay: positive allosteric modulators of mouse TRPC4, confirmation, cell-based, Fluo-4, HEK293 TRPC4beta/mu-opioid (AID 2555;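 active = primary screen hit whose calcium fluorescence ratio, in both repeats, exceeds the weak agonist control mean by 3 SD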); details: DAMGO EC20, Fluo-4 calcium flux, at 10 µM; stronger effect = higher value
[5] = molecular target: Short transient receptor potential channel 4 (Mus musculus) (UniProt Q9QUQ5); assay: inhibitors of mouse TRPC4 channel, confirmation, cell-based, Fluo4, HEK293 TRPC4beta/mu-opioid (AID 2636;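 active = calcium signal cut by more than 3 SD below the full-agonist control yet still positive, in both repeats and the earlier primary screen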); details: DAMGO, Fluo4 calcium flux, at 10 µM; stronger effect = higher value
[6] = molecular target: Short transient receptor potential channel 4 (Mus musculus) (UniProt Q9QUQ5); assay: inhibitors of mouse TRPC4 channel, confirmation, cell-based, second round, Fluo4, HEK293 TRPC4beta/mu-opioid, 1 µM (AID 2637;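 active = calcium signal ratio cut to more than 3 SD under the fully stimulated control mean yet still positive, in both repeats and the primary screen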;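 as to inhibition: percent of integrated ratio relative to wells lacking test compound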); details: Fluo4 calcium flux, DAMGO, at 1 µM; stronger effect = higher value
[7] = molecular target: Short transient receptor potential channel 4 (Mus musculus) (UniProt Q9QUQ5); assay: mouse TRPC4 channel activators, dose response, cell-based, HEK293 TRPC4/mu-opioid, Fluo-4 calcium (AID 434937;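 active = primary screen activator hit with a dose response curve and TRPC4 channel activation at any tested dose; inactive = no activation, no dose response, or not a primary hit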)
[8] = molecular target: Short transient receptor potential channel 4 (Mus musculus) (UniProt Q9QUQ5); assay: TRPC4 positive allosteric modulators, dose response, cell-based, HEK293 TRPC4/mu-opioid, Fluo-4 calcium, EC20 DAMGO (AID 434941;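 active = earlier screen potentiator hit that boosts the TRPC4 ion channel at some dose, with a dose response; inactive = no potentiation, no dose response, or not a prior hit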;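 also: calcium entry triggered by an EC20 dose of DAMGO at the co-expressed mu-opioid receptor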)
[9] = molecular target: Short transient receptor potential channel 6 (Mus musculus) (UniProt Q61143); assay: inhibition of mouse TRPC6 channel, confirmation, selectivity assay for TRPC4 inhibitor project, cell-based, HEK293, membrane potential dye, duplicate (AID 434948;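 active = active in primary screen and both duplicates, each dropping signal beyond three positive-control SD with fluorescence still positive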); details: HEK293 TRPC6, membrane potential dye fluorescence, at 10 µM, stimulated with maximal-effect acetylcholine; stronger effect = higher value
[10] = molecular target: Short transient receptor potential channel 6 (Mus musculus) (UniProt Q61143); assay: activation of mouse TRPC6 channel, confirmation, selectivity assay for TRPC4 activator project, cell-based, HEK293, membrane potential dye, duplicate (AID 434950;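 active = membrane potential signal rise above negative control mean plus 3 SD in both duplicates, also active in the earlier TRPC4 screen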); details: HEK293 TRPC6, membrane potential fluorescence, at 10 µM; stronger effect = higher value
[11] = molecular target: Short transient receptor potential channel 6 (Mus musculus) (UniProt Q61143); assay: TRPC6 potentiation by TRPC4 potentiator hits, confirmation, selectivity assay for TRPC4 potentiator project, HEK293 cells, membrane potential dye, duplicate (AID 434952;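 active = compound raising the membrane signal above positive-control mean plus 3 SD in both repeats, and a primary screen hit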); details: HEK293 TRPC6, membrane potential dye fluorescence, at 10 µM, maximal acetylcholine added after compound; stronger effect = higher value
[12] = molecular target: Short transient receptor potential channel 4 (Mus musculus) (UniProt Q9QUQ5); assay: calcium flux activators in TRPC4/5HT1a cells, counter-screen for TRPC4 activator project, cell-based, second counter screen, HEK293 TRPC4/5HT1a, Fluo-4 (AID 434977;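 active = calcium signal rise above buffer-control mean plus 5 SD in both duplicates, and also a hit in the primary screen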); details: Fluo-4 calcium flux, at 10 µM; stronger effect = higher value
[13] = calcium flux inhibitors in TRPC4/5HT1a cells, confirmation, counter-screen for TRPC4 inhibitor project, cell-based, second counter screen, HEK293 TRPC4/5HT1a, Fluo-4 (AID 434978;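 active = primary screen active whose calcium signal fell more than 3 SD beyond the full-serotonin control mean in both duplicate plates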); details: Fluo-4 calcium flux, at 10 µM, serotonin added to trigger calcium flux; stronger effect = higher value
[14] = tested on: TRPC4 (mouse), co-expressed with 5HT1a in HEK293; assay: calcium flux potentiators in TRPC4/5HT1a cells, confirmation, counter-screen for TRPC4 potentiator project, cell-based, second counter screen, HEK293 TRPC4/5HT1a, Fluo-4 (AID 434979;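 active = signal rise over 3 SD above mean of control wells given weak agonist, in both repeats and first screen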); details: Fluo-4 calcium flux, at 10 µM, serotonin added at its EC20 dose; stronger effect = higher value
[15] = calcium flux activation in mu-opioid HEK293 cells, confirmation, counter-screen for TRPC4 activator project, cell-based, HEK293 mu-opioid receptor line (AID 449723;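 active = hit in primary screen, with calcium signal over 5 SD above buffer well mean in both duplicates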;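 also: counter screen cells carry the mu-opioid receptor alone and lack TRPC4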); details: Fluo-4 calcium fluorescence, at 10 µM; stronger effect = higher value
[16] = calcium flux enhancement in mu-opioid HEK293 cells, confirmation, counter-screen for TRPC4 allosteric potentiator project, cell-based, HEK293 mu-opioid receptor line (AID 449724;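 active = calcium signal rise more than 3 SD above the low-dose agonist control mean, in both duplicate plates and the primary screen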); details: Fluo-4 calcium flux, at 10 µM, compound added before EC20 DAMGO stimulus; stronger effect = higher value

Measured: inhibition

Sequence of Short transient receptor potential channel 6 (Mus musculus) (Q61143 whole entry, looked up): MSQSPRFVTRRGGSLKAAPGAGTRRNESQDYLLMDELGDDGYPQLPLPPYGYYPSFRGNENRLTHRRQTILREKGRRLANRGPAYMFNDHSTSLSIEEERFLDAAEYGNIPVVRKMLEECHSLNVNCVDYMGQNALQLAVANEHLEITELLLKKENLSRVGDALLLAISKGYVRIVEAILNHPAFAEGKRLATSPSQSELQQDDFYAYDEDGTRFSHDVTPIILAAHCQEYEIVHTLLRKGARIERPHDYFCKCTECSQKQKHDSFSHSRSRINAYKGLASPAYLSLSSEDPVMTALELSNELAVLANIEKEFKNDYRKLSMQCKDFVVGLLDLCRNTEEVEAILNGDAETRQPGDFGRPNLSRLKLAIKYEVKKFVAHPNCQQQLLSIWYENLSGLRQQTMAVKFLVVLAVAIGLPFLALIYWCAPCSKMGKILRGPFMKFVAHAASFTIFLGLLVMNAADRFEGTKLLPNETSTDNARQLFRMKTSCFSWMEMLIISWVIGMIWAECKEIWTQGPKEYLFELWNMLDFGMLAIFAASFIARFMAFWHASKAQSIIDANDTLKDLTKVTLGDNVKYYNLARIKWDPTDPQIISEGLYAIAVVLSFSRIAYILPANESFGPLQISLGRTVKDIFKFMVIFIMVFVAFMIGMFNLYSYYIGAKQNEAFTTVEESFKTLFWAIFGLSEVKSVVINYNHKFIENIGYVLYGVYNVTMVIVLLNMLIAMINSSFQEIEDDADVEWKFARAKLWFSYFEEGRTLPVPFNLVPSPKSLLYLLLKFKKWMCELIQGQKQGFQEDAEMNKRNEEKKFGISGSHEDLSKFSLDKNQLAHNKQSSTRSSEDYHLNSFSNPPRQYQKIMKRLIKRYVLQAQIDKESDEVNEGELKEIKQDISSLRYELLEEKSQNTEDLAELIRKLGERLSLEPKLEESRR
Sequence of Short transient receptor potential channel 4 (Mus musculus) (Q9QUQ5 whole entry, looked up): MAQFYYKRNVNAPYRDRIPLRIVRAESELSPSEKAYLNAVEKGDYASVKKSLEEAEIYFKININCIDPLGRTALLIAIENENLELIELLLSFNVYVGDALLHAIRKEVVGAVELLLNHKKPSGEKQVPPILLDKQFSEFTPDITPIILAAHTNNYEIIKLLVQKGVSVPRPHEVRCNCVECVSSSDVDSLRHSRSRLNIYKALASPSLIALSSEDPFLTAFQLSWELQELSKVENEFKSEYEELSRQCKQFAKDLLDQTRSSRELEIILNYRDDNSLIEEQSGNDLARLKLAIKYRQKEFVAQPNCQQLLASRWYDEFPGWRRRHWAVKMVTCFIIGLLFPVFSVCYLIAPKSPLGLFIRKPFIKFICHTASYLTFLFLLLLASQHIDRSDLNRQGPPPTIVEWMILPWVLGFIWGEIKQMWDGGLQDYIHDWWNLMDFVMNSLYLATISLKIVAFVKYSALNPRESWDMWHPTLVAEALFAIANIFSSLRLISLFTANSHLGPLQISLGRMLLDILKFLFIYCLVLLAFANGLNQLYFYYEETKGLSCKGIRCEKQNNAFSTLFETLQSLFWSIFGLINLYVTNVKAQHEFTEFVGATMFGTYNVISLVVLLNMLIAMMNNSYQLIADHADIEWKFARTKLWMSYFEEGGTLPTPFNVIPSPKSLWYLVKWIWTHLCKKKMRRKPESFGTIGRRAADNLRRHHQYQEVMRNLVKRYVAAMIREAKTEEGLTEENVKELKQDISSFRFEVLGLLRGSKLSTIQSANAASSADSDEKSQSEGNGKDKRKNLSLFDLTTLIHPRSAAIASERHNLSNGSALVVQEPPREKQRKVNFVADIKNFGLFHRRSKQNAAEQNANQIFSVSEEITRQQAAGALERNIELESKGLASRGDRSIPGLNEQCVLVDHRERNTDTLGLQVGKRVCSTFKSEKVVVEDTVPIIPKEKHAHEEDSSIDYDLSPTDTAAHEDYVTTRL

C=CCSc1nnc2n(-c3ccccc3OC)c(=O)c3c4c(sc3n12)CCC4
active: [5] 58% | [13] 29.1%
inactive: all other assays above

CN(C)C(CNC(=O)c1cccc(C(F)(F)F)c1)c1ccco1 (stereo not given)
active: [5] 67% | [6] 69%
inactive: all other assays above

Cc1cc(Nc2ccc(C)c(C)c2)c2ccccc2n1
active: [5] 99% | [6] 42% | [9] 35.5% | [13] 30.8%
inactive: all other assays above

CCOCc1cn(CC(=O)c2ccc(Cl)cc2)c(C)nc1=N
active: [5] 97% | [6] 72% | [13] 13%
inactive: all other assays above

CC(=O)N(c1ccc(Cl)cc1)c1c[nH]c2ccccc12
active: [5] 94% | [13] 22.3%
inactive: all other assays above

COc1ccc(Cl)cc1N/C(N)=N/c1nc(C)cc(C)n1
active: [5] 94% | [6] 53% | [9] 58% | [13] 15.3%
inactive: all other assays above

CCc1cc(C(c2cccc(OC)c2)N2CCOCC2)c(NC(=O)c2ccccc2)s1 (stereo not given)
active: [5] 62% | [13] 28%
inactive: all other assays above

COc1ccc(-n2c3c(cc(C(=O)NCc4ccco4)c2=O)C(=O)CC(C)(C)C3)cc1
active: [5] 53%
inactive: all other assays above

COc1ccc(CN2CCN(Cc3ccccc3F)CC2)c(OC)c1
active: [5] 89% | [13] 30.4%
inactive: all other assays above

CCC1C=C(c2ccccc2)C=CN=C1N(CC)CC (stereo not given)
active: [5] 93% | [13] 26.5%
inactive: all other assays above

COc1ccccc1CC(Cc1nc2ccccc2[nH]1)c1nc2ccccc2[nH]1 (stereo not given)
active: [5] 83% | [6] 52%
inactive: all other assays above

CC#CC[N+](C)(C)CCCCCCCCCCCC
active: [5] 97% | [6] 55% | [9] 36% | [13] 9.36%
inactive: all other assays above

CCOc1ccc(-c2cc(NC(=O)c3c(F)cccc3F)c(C(=O)O)s2)cc1
active: [5] 98% | [6] 41% | [13] 6.94%
inactive: all other assays above

CCCCC(=O)N(c1ccc(C(=O)O)cc1)c1nc(-c2ccc(Cl)cc2)c(CC)s1
active: [5] 52% | [13] 17.1%
inactive: all other assays above

CN1CCN(c2nc(-c3cccnc3)nc3scc(-c4ccccc4)c23)CC1
inactive: all assays above
